From PubChem BioAssay (NCI)
About 79,000 compounds went through this panel and 15% of them were active in at least one assay; those are over-represented in the sample as a whole. Active and inactive are the calls of the source. Cut-off read from the data, not from the text of the source: active = growth inhibition above about 70%; inactive = the rest.

Key:
[1] = NCI Yeast Anticancer Drug Screen. Data for the rad52 strain (AID 147);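 note: 0% = growth of vehicle-treated control cultures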; conditions: S. cerevisiae rad52 mutant growth inhibition, hits give high values
Procedure, shortened: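 DNA repair-defective yeast; compound exposure; growth scored against vehicle controls.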

[2] = NCI Yeast Anticancer Drug Screen. Data for the wt1 strain (AID 149);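 note: 0% = growth of vehicle-treated wt1 cultures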; conditions: S. cerevisiae wt1 strain (SPY 50644) growth inhibition, hits give high values
Procedure, shortened: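 The wt1 strain was treated with compounds, and growth was compared with vehicle-treated cultures to give inhibition.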

[3] = NCI Yeast Anticancer Drug Screen. Data for the rad50EPP+ strain (AID 151);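 note: 0% = growth of vehicle-treated control cultures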; conditions: S. cerevisiae rad50 mutant strain, hits give high values
Procedure, shortened: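 rad50EPP+ yeast treated with test compounds. Readout: growth vs vehicle control.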

[4] = NCI Yeast Anticancer Drug Screen. Data for the rad50 strain (AID 155);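 note: 0% = growth of vehicle-only cultures of the same strain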; conditions: S. cerevisiae rad50 strain growth inhibition, hits give high values
Procedure, shortened: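 Cells are treated with compound, grown, and their growth is then scored against vehicle-only cultures of the same repair-deficient yeast strain.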

[5] = NCI Yeast Anticancer Drug Screen. Data for the mec2-1 strain (AID 157); conditions: S. cerevisiae mec2-1 strain, hits give high values
Procedure, shortened: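 Growth inhibition is read against vehicle-treated controls after compound exposure of the mec2-1 yeast strain, which is defective in DNA damage repair or cell cycle control.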

[6] = NCI Yeast Anticancer Drug Screen. Data for the rad14 strain (AID 159);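 note: 0% = growth of vehicle-treated control cultures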; conditions: S. cerevisiae rad14 strain growth inhibition, hits give high values
Procedure, shortened: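 Readout: yeast growth inhibition, referenced to vehicle-only cultures. Strain bears a defined alteration in DNA damage repair.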

[7] = NCI Yeast Anticancer Drug Screen. Data for the sgs1 mgt1 strain (AID 161);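 note: 0% = growth of cultures given vehicle only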; conditions: S. cerevisiae sgs1 mgt1 strain, hits give high values
Procedure, shortened: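 Growth of a repair-deficient yeast mutant was monitored after compound treatment and expressed as inhibition relative to vehicle-treated cultures.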

[8] = NCI Yeast Anticancer Drug Screen. Data for the cln2 rad14 strain (AID 165);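 note: 0% = growth equal to vehicle treated cultures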; conditions: S. cerevisiae cln2 rad14 strain, hits give high values
Procedure, shortened: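 Growth inhibition, relative to vehicle-treated controls, is the read-out. The test organism is a yeast strain with defined genetic alterations, cln2 rad14.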

[9] = NCI Yeast Anticancer Drug Screen. Data for the bub3 strain (AID 167); conditions: S. cerevisiae bub3 mutant strain, hits give high values
Procedure, shortened: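 Part of a panel of yeast mutants defective in DNA damage repair or cell cycle regulation. Each strain is grown with compound, and inhibition is calculated relative to solvent-treated cultures.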

[10] = NCI Yeast Anticancer Drug Screen. Data for the wt2 strain (AID 169);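 note: 0% = growth of vehicle-treated yeast cultures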; conditions: S. cerevisiae wt2 strain growth inhibition, hits give high values
Procedure, shortened: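 Compound exposure of yeast; growth compared with vehicle controls; inhibition reported.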

[11] = NCI Yeast Anticancer Drug Screen. Data for the mlh1 strain (AID 171);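 note: 0% = growth of vehicle-treated control cultures of the same strain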; conditions: S. cerevisiae mlh1 strain growth inhibition, hits give high values
Procedure, shortened: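 Compounds are applied to a genetically altered yeast strain, and its growth is compared with that of vehicle-treated cultures to give percent inhibition.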

[12] = NCI Yeast Anticancer Drug Screen. Data for the sgs1 strain (AID 173);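 note: 0% = growth of vehicle-only control cultures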; conditions: S. cerevisiae sgs1 mutant, hits give high values
Procedure, shortened: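 Compounds applied to genetically altered yeast; growth compared with vehicle-treated cultures to give % inhibition.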

[13] = NCI Yeast Anticancer Drug Screen. Data for the mlh1 rad18 strain (AID 175); conditions: S. cerevisiae mlh1 rad18 strain growth inhibition, hits give high values
Procedure, shortened: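 Cells of a genetically altered yeast strain, deficient in DNA damage repair, were treated with compound. Their growth was then compared with that of vehicle-treated cultures to give inhibition.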

[14] = NCI Yeast Anticancer Drug Screen. Data for the rad18 strain (AID 177); conditions: S. cerevisiae rad18 mutant growth inhibition, hits give high values
Procedure, shortened: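 Compounds are applied to a repair-deficient yeast strain, and growth is compared with that of vehicle-treated cultures to give percent inhibition.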

[15] = at 5.0 µM (retest, dose inferred, filed as 0.5)
[16] = at 50.0 µM (retest, dose inferred, filed as 5.0)

Measured: growth inhibition

Oc1ccc(SCc2ccc(NCc3ccccc3)cc2)cc1
inactive: [1]; at 1.2 µM -4% | [1]; at 3.7 µM -27% | [1]; at 11.0 µM -26% | [1]; at 33.0 µM 19% | [2]; at 1.2 µM -32% | [2]; at 3.7 µM -35% | [2]; at 11.0 µM -52% | [2]; at 33.0 µM -4% | [3]; at 1.2 µM -10% | [3]; at 3.7 µM -22% | [3]; at 11.0 µM -17% | [3]; at 33.0 µM 0% | [3]; at 100.0 µM 6% | [4]; at 1.2 µM 0% | [4]; at 3.7 µM -13% | [4]; [15] 22% | [4]; at 11.0 µM -11% | [4]; at 33.0 µM 23% | [4]; at 50.0 µM 66.8% | [5]; at 1.2 µM -7% | [5]; at 3.7 µM 1% | [5]; [15] 12% | [5]; at 11.0 µM -13% | [5]; at 33.0 µM 20% | [5]; [16] 55% | [6]; at 1.2 µM -30% | [6]; at 3.7 µM -44% | [6]; at 11.0 µM -31% | [6]; at 33.0 µM 29% | [7]; [15] 42% | [7]; [16] 63% | [8]; [15] 38% | [8]; [16] 56% | [8]; at 50.0 µM 49.4% | [9]; at 1.2 µM 20% | [9]; at 3.7 µM 14% | [9]; [15] 53% | [9]; at 11.0 µM 11% | [9]; at 33.0 µM 60% | [9]; [16] 50% | [10]; at 1.2 µM -16% | [10]; at 3.7 µM -46% | [10]; at 11.0 µM -33% | [10]; at 33.0 µM 9% | [11]; at 1.2 µM -8% | [11]; at 3.7 µM -25% | [11]; at 11.0 µM -14% | [11]; at 33.0 µM 18% | [12]; at 1.2 µM -33% | [12]; at 3.7 µM -63% | [12]; at 11.0 µM -41% | [12]; at 33.0 µM 26% | [13]; [15] 19% | [14]; at 1.2 µM 22% | [14]; at 3.7 µM 7% | [14]; at 11.0 µM 12% | [14]; at 33.0 µM 32%
active: [1]; at 100.0 µM 89% | [2]; at 100.0 µM 91% | [4]; [16] 94% | [4]; at 100.0 µM 87% | [5]; at 50.0 µM 87.1% | [5]; at 100.0 µM 89% | [6]; at 100.0 µM 89% | [7]; at 50.0 µM 77.7% | [9]; at 50.0 µM 87.3% | [9]; at 100.0 µM 90% | [10]; at 100.0 µM 91% | [11]; at 100.0 µM 86% | [12]; at 100.0 µM 87% | [13]; [16] 75% | [13]; at 50.0 µM 79.8% | [14]; at 100.0 µM 91%
